In PubChem BioAssay (NCI):
The panel holds about 83,000 compounds, 20% with a hit somewhere; the sample as a whole holds those more often.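 The test compound was applied at a single concentration to cells in 96-well plates for 48 hours, and percent growth was recorded.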 Calls of active or inactive are those of the source.

The compounds below were run on BT-549 breast (assay: NCI-60 one-dose screen, 48 h (100 = growth as untreated, 0 = no growth, -100 = all killed)). Settings: 10 µM unless noted.
Description: Growth inhibition of the BT-549 human tumor cell line is measured as a screen for anti-cancer activity. Cells are grown in 96 well plates and exposed to the test compound for 48 hours. Compounds are tested at a single concentration, which is 10^-5 M for most compounds. The reported endpoint is percent growth (GI% or GIPRCNT), where numbers from 0 - 100% represent growth inhibition, and numbers from -100% - 0 represent cell death. For example, a value of 40 represents 60% growth inhibition. A value of 0 means no net growth occurred over the course of the experiment. A value of -40 indicates 40% of cells at the beginning of the experiment died by the end of the experiment. A value of -100 means all cells are dead at the end of the experiment.
NCI-60 Human Tumor Cell Lines Screen was performed using the standard one-dose NCI protocol, which is described in more detail at https://dtp.cancer.gov/discovery_development/nci-60/default.htm.
Compounds with GIPRCNT values below 10 were considered active. Activity score was based on GIPRCNT using the following formula: […]
Score is 0 for GIPRCNT values of 100 or above, 50 for GIPRCNT values of 0, and 100 for GIPRCNT values of -100.
For COc1cc(/C=C/c2cc(/C=C/c3ccc(O)c(OC)c3)n(C(=O)Nc3ccc(F)c(Cl)c3)n2)ccc1O, the growth was -24.2% (active). For Cc1c2c(cc3c1[nH]c1ccccc13)C=NCC2, the growth was 79.6% (inactive). In the case of OCCN(CCO)c1ccc2ccccc2c1, the growth is reported as 101% (inactive). With CC1OC(n2c3ccccc3c3c4c(c5c6ccccc6[nH]c5c32)C(=O)N(CCN[C@H]2CCC[C@@H]2N)C4=O)CC(O)C1O (stereo not given in full) the growth was 46.9% (inactive). With CC1=CC(=O)OC1C/C=C(\C)CCC1[C@@]2(C)CCC[C@@](C)(C(=O)O)C2CC[C@@]1(C)O (stereo not given in full) the growth was 67.3% (inactive). In the case of CCCNCCC(C)=O, the growth is reported as 106% (inactive). O=C(CC(=O)C(F)(F)C(F)(F)C(F)(F)F)c1cc2ccccc2o1 was tested, and the growth was 111% (inactive). COC(=O)c1ccc2c(c1)nc(-c1ccc(Cl)cc1)n2-c1cc(C(C)(C)C)[nH]n1 was tested, and the growth was 43.9% (inactive). With C[N+](C)(C)CCCCCCCCCC[N+](C)(C)C the growth was 78.7% (inactive). For COc1ccc2nc(C)cc(Sc3nc4ccccc4s3)c2c1, the growth was -11.8% (active). In the case of CC(C)(C)OC(=O)N1CCCN(CCNc2nccc(-c3c(-c4cccc(O)c4)nc4sccn34)n2)S1(=O)=O, the growth is reported as 136% (inactive). COc1cc(OC)c(Cl)cc1N was tested, and the growth was 123% (inactive). In the case of CC(C)(C)c1ccc(C(=O)Nc2sc3cc(O)ccc3c2C(N)=O)cc1, the growth is reported as 85.4% (inactive). O=C1OCC2=C1C(c1ccccc1)c1cc3c(cc1N2CCO)OCO3 (stereo not given) was tested, and the growth was 43.9% (inactive). With C[N+](C)(C)CC(=O)N/N=C\c1ccco1 the growth was 104% (inactive). With C=C1C[C@@]2(C)C(CC[C@]3(C)C2CC=C2C4CC(C)(C)C[C@@H](OC(=O)/C(C)=C\C)[C@]4(C(=O)O)CC[C@]23C)C(C)(C)C1=O (stereo not given in full) the growth was -19.7% (active). With CCOCCNc1ccc(S(=O)(=O)c2ccc(N)cc2)cc1N the growth was 107% (inactive). In the case of O=C(Nc1ccc(Br)cc1)Nc1cccc(Br)c1, the growth is reported as 58.2% (inactive). In the case of COc1cnc2c(c1)C(=O)c1c-2n(CCCNC(C)C)c(=O)c2cc(Cl)ccc12, the growth is reported as 30.9% (inactive). C=C[C@H]1CCC/C=C/[C@@H]2C[C@H](O)C[C@H]2[C@H](O)/C=C/C(=O)O1 was tested, and the growth was 0.705% (active). C=C(C)[C@@H]1CC[C@]2(C(=O)NS(=O)(=O)c3ccccc3)CC[C@]3(C)[C@H](CC[C@@H]4[C@@]5(C)CC[C@H](OC(=O)NS(=O)(=O)c6ccccc6)C(C)(C)[C@@H]5CC[C@]43C)[C@@H]12 was tested, and the growth was -0.983% (active). For CC(C)N(C(=S)SSC(=S)N(C(C)C)C(C)C)C(C)C, the growth was 107% (inactive). ClCc1c(Cl)c(Cl)c(Cl)c(CCl)c1Cl was tested, and the growth was 87.5% (inactive). In the case of COc1cc(C2C(C#N)=C(N)Oc3cc4c(cc32)OCO4)cc2c1OCO2 (stereo not given), the growth is reported as 34.8% (inactive). O=C1CCCN1C(O)CCN(Cc1ccccc1)Cc1ccc(Cl)cc1 (stereo not given) was tested, and the growth was 105% (inactive). In the case of NS(=O)(=O)c1ccc(CCn2c(SCC(=O)N/N=C/c3ccccc3O)nc3ccccc3c2=O)cc1, the growth is reported as 53.9% (inactive). With CCN(CC)Cc1cc(Nc2ccnc3ccc(OC)cc23)ccc1O the growth was 55.2% (inactive). COc1cc(/C=C\c2cc(/C=C\c3ccc(O)c(OC)c3)n(C(=O)Nc3ccc(C(F)(F)F)cc3)n2)ccc1O was tested, and the growth was 19% (inactive). N=C(N)c1ccc(-c2ccc(-c3cccs3)s2)cc1F was tested, and the growth was -80.6% (active). For O=C(CCl)Nc1cc(O)c2c(c1)C(=O)c1cccc(O)c1C2=O, the growth was -48.4% (active). Oc1c(C(Nc2cccc3ccccc23)c2ccccc2)ccc2cccnc12 (stereo not given) was tested, and the growth was -16.1% (active). CN(C)CCNC(=O)n1cc(-c2ccncc2)c(-c2cc(O)cc(Cl)c2)n1 was tested, and the growth was 102% (inactive). With CN1C2CCC1/C(=C\c1ccc(Cl)cc1)C(=O)/C2=C/c1ccc(Cl)cc1 the growth was 70.6% (inactive). CC(C)CC(=O)C(CCc1ccccn1)C(C)C (stereo not given) was tested, and the growth was 108% (inactive). COc1ccc(C2NC(=O)c3cc4c(cc3N2)OCO4)cc1 (stereo not given) was tested, and the growth was 59.1% (inactive). c1cc2c(cc1-c1cnc3nonc3n1)OCO2 was tested, and the growth was 95.2% (inactive). For Oc1ccccc1-c1nnc(COc2ccc(Cl)cc2Cl)o1, the growth was 63.3% (inactive). O=S(=O)(Nc1ccc2ccccc2c1)N1CCCCC1 was tested, and the growth was 47.3% (inactive). O=C(/C=C/c1ccc(F)cc1)N1CCN(C(=O)/C=C/c2ccc(C(F)(F)F)cc2)CC1 was tested, and the growth was 115% (inactive). With COc1cc(NCCC2CCCCN2)c2ncccc2c1OC (stereo not given) the growth was 91.6% (inactive).
